# Most compounds without a hit are left out; they make up all but 19% or so of the library.
# Pf growth 96h = Primary qHTS for delayed death inhibitors of the malarial parasite plastid, 96 hour incubation; P. falciparum luciferase reporter growth, 96 h; Potency, µM (top dose mostly 28.7 µM), inactives show at the highest dose activity change, negative = inhibition, usual class: inhibitors; 6.9% of 320,000 active; AID 504834, 2011; further: potency means the concentration at half of the fitted maximal effect; on the % scale 0 is the no-effect control and ±100 the full control effect
#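 Delayed-death screen, second-generation endpoint: infected erythrocytes, 2% hematocrit, 0.05% parasitemia final; 96 hours at 37 C, 5% CO2; luciferase detection reagent; luminescence decrease equals reduced growth.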
# LASV entry inh = qHTS for Inhibitors of binding or entry into cells for Lassa Virus. Lassa virus pseudotype entry inhibition, cell reporter. Potency, µM (doses to about 37.9 µM), for the others: at the highest dose activity change, negative = inhibition, most hits filed as inhibitors. 1.2% of 300,000 active. AID 540256, 2011; calls by dose curve; tested in HEK293 cells; further: potency means the concentration at half of the fitted maximal effect; on the % scale 0 is the no-effect control and ±100 the full control effect; nearly all actives have a fitted effect of over 50% in size
# Marburg entry inh = qHTS for inhibitors of binding or entry into cells for Marburg Virus; 1.8% of 300,000 active; Marburg virus pseudotyped entry inhibition, cell reporter; Potency, µM (titrated, usually from 37.8 µM), for inactives: at the highest dose activity change, negative = inhibition, hits mostly inhibitors; calls by dose curve; tested in HEK293 cells; further: potency means the concentration at half of the fitted maximal effect; on the % scale 0 is the no-effect control and ±100 the full control effect
# Shiga inhibitor = A qHTS for Small Molecule Inhibitors of Shiga Toxin. Vero cells, Shiga toxin protein synthesis inhibition reporter. inhibition, % at 38.7 µM. 9.2% of 290,000 active. AID 2315, 2010; in the data active means inhibition mostly above about 28%, no sharp cut-off; inactive means mostly below about 43%; further: 0% is about no effect
# CHX counter = Cycloheximide Counterscreen for Small Molecule Inhibitors of Shiga Toxin; cell reporter, cycloheximide protein synthesis inhibition counterscreen; max response, %; 12% of 300,000 active; in the data active means max response mostly above about 13%, no sharp cut-off; inactive means mostly below about 14%; further: read at 38.3 µM for the half of the compounds with a filed dose; 0% is about no effect
# Pf growth 48h = Primary qHTS for delayed death inhibitors of the malarial parasite plastid, 48 hour incubation. 5.9% of 310,000 active. P. falciparum luciferase growth in erythrocytes, 48 h. Potency, µM (doses to about 28.7 µM), without a hit: top-dose activity change, negative = inhibition, usual class: inhibitors. AID 504832, 2011; further: potency means the concentration at half of the fitted maximal effect; on the % scale 0 is the no-effect control and ±100 the full control effect
#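 Erythrocytes infected with P. falciparum carrying an integrated firefly luciferase reporter (2% hematocrit, 0.1% parasitemia final) were exposed to compounds in RPMI 1640 with 0.5% Albumax at 37 C, 5% CO2. Growth inhibition was scored as reduced luminescence.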
# Active calls of the source: *; i = inactive; u = inconclusive; x = not tested or not shown; + = active, no number; [ ] = dose if it differs, or a comment. Unless noted, the call rests on the fitted dose curve; in most records, active means well fitted inhibition curve with a large enough effect; inconclusive means small, poorly fitted or top-dose-only effect, or another doubt; inactive means no such curve, though single readings can be large or run the other way.
SMILES,Pf growth 96h,LASV entry inh,Marburg entry inh,Shiga inhibitor,CHX counter,Pf growth 48h
COc1cccc(NS(=O)(=O)NC(=O)c2c(C)[nH]c3ccccc23)c1,u,x,x,30*,31*,31%
Cc1ccc(NC(=O)N2CCCN(Cc3ccc(F)cc3)C2)cc1C,u,-17%,6.3µM*,20,1,13µM*
BrC(=C\c1ccccc1)/C=N/Nc1ccc2nncn2n1,13%,-25%[46.1 µM],-6%[46.1 µM],18,11,-13%
CCc1cc(C(=O)Nc2ccc(C)cc2Br)cs1,i,u,u,71*,57*,i
CCNc1nc(NC(C)C)nc(OCC)n1,u,-2%,24%,-16,-1,x
Cc1oc(-c2nc3ccccc3n2C)cc1C(=O)c1ccccc1,-14%,2.8µM*,11µM*,+,27*,73%
Cc1ccc(-n2nc3c(=O)n(C(C)C(=O)NCCC4=CCCCC4)nc(C)c3c2C)cc1 (centres undefined),9.3µM*,x,x,1,9,u
O=C(Nc1ccc(N2CCCCC2)cc1)c1cccnc1,u,u,17%,129*,22*,113%
COc1ccc(C(=O)Nc2ccc(NC(=O)c3cccs3)cc2)cc1Cl,u,6%,26%,-6,-1,-9%
O=C(/C=C\N1CCOCC1)c1ccc(Br)cc1,u,5%,-24%,34*,27*,32%
c1ccc(Oc2c3ccccc3nc3ccccc23)cc1,u,-3%,-28%,-13,-4,7.4µM*
CC(C)(C)c1ccc(OCc2nc3ccccc3n2CCOc2ccccc2)cc1,x,-9%[46.1 µM],-5%[46.1 µM],x,x,x
CCOc1ccccc1NC(=O)CSc1nc2c([nH]c3ccccc32)c(=O)n1-c1ccccc1,x,-22%[46.1 µM],x,x,x,x
Cc1cc(NS(=O)(=O)c2ccc(NC(=O)CNS(=O)(=O)c3ccccc3)cc2)nc(C)n1,x,u,16%,x,x,x
O=C(NCC1COc2ccccc2O1)c1ccc(NC(=O)C(c2ccccc2)c2ccccc2)cc1 (centres undefined),u,1%,3%,-6,-5,9.3µM*
O=C(CSc1nc2ccccc2s1)Nc1nccs1,100%,7%,2%,11,15,14%
COC(=O)c1ccccc1NC(=O)c1cccc(NC(=O)c2ccc(Br)o2)c1C,3%,u,u,10,-2,u
CCOC(=O)CSc1nc(C(C)C)nc2ccccc12,13µM*,u,12%,-2,5,0%
CC(C)OC(=O)c1ccc(NCc2cc(O)ccc2O)cc1,x,13µM*,2µM*,x,x,x
Cc1cc(N2CCN(C)CC2)nc2ccc(NC(=O)c3ccc4c(c3)OCO4)cc12,x,16µM*,4.1µM*,38,20*,9.3µM*
C[C@H](NC(N)=O)C(=O)Nc1ccc2c(c1)OCO2,95%,20%[46.1 µM],12%[46.1 µM],3,23*,55%
Cc1ccc(S(=O)(=O)N2CCN(C(C)C(=O)Nc3ccccc3-c3ccccc3)CC2)cc1 (centres undefined),7.4µM*,u,u,2,-2,9.3µM*
O=C(COC(=O)/C=C/c1cccc(F)c1)Nc1ncccn1,34%,5%[46.1 µM],u,-4,-2,96%
COc1cc(C(=O)Nc2cccc(S(=O)(=O)NCc3ccco3)c2)cc(OC)c1OC,-71%,x,x,x,x,u
O=C(C1Cc2ccccc2CN1C(=O)c1ccccc1)N1CCN(c2ccccc2)CC1 (centres undefined),4.1µM*,u,-17%[46.1 µM],22,-3,u
SMILES,Pf growth 96h,LASV entry inh,Marburg entry inh,Shiga inhibitor,CHX counter,Pf growth 48h
O=[N+]([O-])c1ccc(/C=C/C2=NN(c3ccccc3)C(c3ccco3)C2)cc1 (centres undefined),2%,0%,1%,41,15*,-8%
Fc1ccccc1-c1cc2ccccc2cn1,u,x,x,x,x,84%
CC(=O)N1c2ccc(S(=O)(=O)N3CCCC(C(=O)NCc4ccccc4Cl)C3)cc2CC1C (centres undefined),u,-28%[46.1 µM],u,-3,-1,u
CCCSc1nsc(NC(=O)Nc2ccc(F)cc2F)n1,u,x,x,36*,23*,u
C/C(=N\NC(=O)C1CCCC1)c1ccc(Cl)cc1,19%,x,x,52*,41*,35%
COc1ccc(S(=O)(=O)c2ccc(O)cc2)cc1,18%,21%,14%,17,3,x
O=C(c1cc(-c2ccc(Cl)c(Cl)c2)on1)N1CCOCC1,u,u,u,45*,17*,213%
CCOC(=O)C1(Cc2ccccc2Cl)CCN(C(=O)CCn2ccnc2C)CC1,u,x,x,68*,42*,-15%
Fc1ccc(/C=N/NC(=S)Nc2ccc(Cl)cc2Cl)cc1,2.1µM*,-8%,u,-5,12,-3%
O=C(Nc1ccccc1)Nc1c(F)cccc1F,77%,-22%,9%[46.1 µM],43*,41*,41%
COc1ccc(CCNc2nc(C)c(C(C)=O)s2)cc1OC,8%,10%[46.1 µM],2%[46.1 µM],-2,7,-13%
Fc1ccc(NC(=S)N/N=C/c2ccc(F)c(F)c2)cc1,u,u,9%[46.1 µM],52,29*,-16%
Cc1nn(C)c(C)c1NC(=O)CCSc1nc(-c2ccco2)cc(C(F)(F)F)n1,x,-9%,-18%,-11,-1,-27%
CCCn1cnc2cc(NCc3cccc(OC)c3O)ccc21,2%,10%,9%,126*,37*,72%
COc1ccc(-c2cc(C(=O)Nc3c(F)cc(F)cc3Br)no2)cc1,8.3µM*,x,x,67*,16*,30%
Cc1cc(C)c2c(=O)cc(C(=O)Nc3ccccc3Cl)oc2c1,x,12%[46.1 µM],1%[46.1 µM],x,x,x
COc1ccc(S(=O)(=O)N(CC(=O)N2CCCC2)Cc2ccccc2)cc1,36%,-2%,-1%,-13,-2,-6%
CCN(CC)CCOC(=O)c1ccc(NC(=O)CCCN2C(=O)S/C(=C/c3ccc(OC)cc3)C2=S)cc1,-9%,u,u,-18,-9,2.6µM*
CC(Oc1ccc(F)cc1)c1nnc(SCC(=O)N(c2ccccc2)C2CCS(=O)(=O)C2)o1 (centres undefined),u,u,-18%,x,x,u
Cc1ccc(-c2cc(=O)c3ccccc3[nH]2)cc1,u,u,u,112*,29*,u
COc1ccc(C(=O)CCC(C)(C)[N+](=O)[O-])cc1,175%,11%,0%,31,32*,u
Cn1c(SCC(=O)Nc2ccc(F)cc2)nc2c(c1=O)SCC2,-3%,u,u,-23,16,-13%
COc1ccc(CN(C(=O)c2cc3ccccc3oc2=O)C2CCCCC2)cc1OC,u,-19%,u,65*,48*,u

# Bioassay records from PubChem.
